Measured values from PubChem BioAssay (Tox21).
Results filed as inconclusive are left out. Unmarked numbers belong to inactive results. Activity calls are given as the source filed them. Calls come from the whole dose curve.

assay: qHTS assay for small molecule agonists of the antioxidant response element (ARE) signaling pathway - cell viability counter screen (AID 743203); details: ARE-bla HepG2 viability, CellTiter-Glo luminescence, 16 h; series mostly up to 73.3 µM; viability change, negative = cytotoxic: at the top concentration; note: nearly all actives have a fitted effect of over 55% in size
Description: National Center for Advancing Translational Sciences [NCATS]
NIH Chemical Genomics Center [NCGC]
U.S. Environmental Protection Agency [EPA]
National Institutes of Environmental Health Sciences [NIEHS]
National Toxicology Program [NTP]
U.S. Food and Drug Administration [FDA]
Oxidative stress has been implicated in the pathogenesis of a variety of diseases ranging from cancer to neurodegeneration. The antioxidant response element (ARE) signaling pathway plays an important role in the amelioration of oxidative stress. The CellSensor ARE-bla HepG2 cell line (Invitrogen) can be used for analyzing the Nrf2/antioxidant response signaling pathway. Nrf2 (NF-E2-related factor 2) and Nrf1 are transcription factors that bind to AREs and activate these genes. The CellSensor ARE-bla Hep G2 cell line contains a beta-lactamase reporter gene under control of the Antioxidant Response Element (ARE) stably integrated into HepG2 cells. The activation of the report gene under culture conditions can be detected by fluorescence intensity. This cell line has been used to screen the Tox21 10K compound library to identify agonists that induce oxidative stress. The cytotoxicity of the Tox21 compound library against the ARE-bla cell line was tested in parallel by measuring the cell viability using CellTiter-Glo assay (Promega, Madison, WI) in the same wells.
Tox21 Assay Protocol Summary:
ARE-bla HepG2 cells were dispensed at 2,000 cells/5 ul/well in 1536-well white wall/solid bottom plates using a Multidrop Combi (ThermoFisher Scientific, Waltham, MA) dispenser. After the assay plates were incubated at 37C/5% CO2 for 5 hrs, 23 nL of compounds dissolved in DMSO, positive controls or DMSO only was transferred to the assay plate by a pintool work station (Kalypsys, San Diego, CA). The plates were incubated at 37C/5% CO2 for 16 hrs, followed by addition of 4 ul/well of CellTiter-Glo reagent into the assay plates using a Flying Reagent Dispenser (Aurora Discovery, San Diego, CA). After 30 min incubation at room temperature, the luminescence intensity in the assay plates was measured using a ViewLux (PerkinElmer, Shelton, CT) plate reader.
% is set by controls: 0 for no effect and ±100 for the full control effect; potency is the fitted concentration of half-maximal effect.

Compared with O=C(Cl)c1cccc([N+](=O)[O-])c1, NC(=O)NS(=O)(=O)c1ccc(Cl)cc1 is higher in “viability change, negative = cytotoxic” value: -3.45% for the first, 9.11% for the second.

First: CC(C)NCC(O)COc1ccc(CCOCC2CC2)cc1 (stereo not given)
Second: COC(=O)c1ccc(OC)cc1
The “viability change, negative = cytotoxic” value of the first is higher: -0.927% for the first, -17.5% for the second.

First: CCCCc1ccc2nc(NC(=O)OC)[nH]c2c1
Second: CCOc1ccc(NC(N)=O)cc1
The “viability change, negative = cytotoxic” value of the first is higher: 24.8% for the first, 5.56% for the second.

Compared with CCN(CC)CC1CCCCN1CC(=O)N1c2ccccc2C(=O)Nc2cccnc21 (stereo not given), NC1=NCC2c3ccccc3Cc3ccccc3N12 (stereo not given) is higher in “viability change, negative = cytotoxic” value: -1.15% for the first, 0.17% for the second.

Compared with CCOc1ccccc1N, ICCc1ccccc1 is lower in “viability change, negative = cytotoxic” value: -0.845% for the first, -7.07% for the second.

Going from NNS(=O)(=O)c1ccc(Oc2ccc(S(=O)(=O)NN)cc2)cc1 to NC(=O)Cc1cccc(C(=O)c2ccccc2)c1N, the “viability change, negative = cytotoxic” value rises from -0.842% to 9.55%.

Going from CC(C)(C)C1CCCCC1=O (stereo not given) to CC(C)C1=CC2=CC[C@@H]3[C@](C)(CCC[C@@]3(C)C(=O)O)[C@H]2CC1, the “viability change, negative = cytotoxic” value rises from 3.36% to 15.3%.

First: CCCc1c2oc(C(=O)O)cc(=O)c2cc2c(=O)cc(C(=O)O)n(CC)c12
Second: CCOC(=O)c1cc(=O)c2c(OCC(COc3cccc4oc(C(=O)OCC)cc(=O)c34)OC(=O)[C@@H](N)CCCCN)cccc2o1
The “viability change, negative = cytotoxic” value of the first is higher: 0.41% for the first, -2.8% for the second.

Going from C[C@@H](N)C(=O)O to NCCC(O)(P(=O)(O)O)P(=O)(O)O, the “viability change, negative = cytotoxic” value rises from -2.33% to 14.2%.

Compared with CCCCCCCCCC#N, CCN(CC)C(=O)N(CC)CC is lower in “viability change, negative = cytotoxic” value: -2.17% for the first, -5.44% for the second.

First: Cc1cccc(C)c1NC(=O)CN1CCCCCC1
Second: CC(=O)O[C@H]1CC[C@@]2(C)C(=CC[C@@H]3[C@@H]2CC[C@]2(C)C(C(C)=O)=CC[C@@H]32)C1
The “viability change, negative = cytotoxic” value of the first is lower: 1.86% for the first, 15.1% for the second.

First: COc1cc(C)ccc1C(C)C
Second: CCc1cc2cc(OC)c(OC)cc2c(Cc2ccccc2)n1
The “viability change, negative = cytotoxic” value of the first is higher: 7.87% for the first, 3.43% for the second.

Going from Oc1ccccc1C=NCc1ccccc1 to CN(CCCN1c2ccccc2CCc2ccccc21)CC(=O)c1ccc(Cl)cc1, the “viability change, negative = cytotoxic” value rises from -2.42% to 8.24%.

Compared with NS(=O)(=O)c1cc(-c2nn[nH]n2)c(NCc2cccs2)cc1Cl, CS(=O)(=O)c1ccc([C@@H](O)[C@@H](CF)NC(=O)C(Cl)Cl)cc1 is higher in “viability change, negative = cytotoxic” value: -14% for the first, 6.61% for the second.

First: C[C@]12CCC(=O)C=C1CC[C@@H]1[C@@H]2CC[C@@]2(C)[C@H]1CC[C@]2(O)C(=O)CO
Second: Cc1cn([C@@H]2O[C@H](CO)[C@@H](O)[C@@H]2F)c(=O)[nH]c1=O
The “viability change, negative = cytotoxic” value of the first is lower: -2.54% for the first, 2.31% for the second.

Compared with C=CC(C)(O)CC/C=C(\C)CCC=C(C)C (stereo not given), CC(C)Nc1nc(N)nc(Cl)n1 is higher in “viability change, negative = cytotoxic” value: -5.28% for the first, 8.96% for the second.

First: C1CSCCS1
Second: CC1(C)C(=O)N(Cl)C(=O)N1Br
The “viability change, negative = cytotoxic” value of the first is lower: 1.04% for the first, 5.66% for the second.

Compared with COc1cc(Cl)ccc1Cl, COc1ccc(Nc2ccc(OC)cc2)cc1 is higher in “viability change, negative = cytotoxic” value: -2.81% [at 94.8 µM] for the first, 6.68% [at 94.8 µM] for the second.

In the case of CC(C)O, the “viability change, negative = cytotoxic” value was 3.86% [at 94.8 µM].

For C[C@@H]1CN(c2c(F)c(F)c3c(=O)c(C(=O)O)cn(C4CC4)c3c2F)C[C@H](C)N1, the “viability change, negative = cytotoxic” value was 1.36% [at 34.3 µM].

In the case of CN(C)C(=O)NC1(c2ccccc2)CCN(CCC[C@]2(c3ccc(Cl)c(Cl)c3)CCCN(C(=O)c3ccccc3)C2)CC1, the Potency was 14.6 µM (active).
In the case of Cc1nc(N)nc(N)c1-c1ccc(Cl)c(Cl)c1, the Potency was 0.668 µM (active).
